# How the values were obtained:
# Experiment in all cases: DAPPL (digital affinity profiling via proximity ligation, sequencing); 10 mM Tris-HCl pH 7.5, 50 mM NaCl, 1 mM DTT, 4% glycerol, room temperature, 30 min; GST-TFs on glutathione beads, 16-mer random dsDNA library, 0.1% formaldehyde crosslink after washing; high values mean tight binding
# [1] = target: T1, FEV (Homo sapiens, UniProt Q99581 1-238); details: protein: recombinant; tags: N-terminal GST; dsDNA, one strand shown
# T1 sequence: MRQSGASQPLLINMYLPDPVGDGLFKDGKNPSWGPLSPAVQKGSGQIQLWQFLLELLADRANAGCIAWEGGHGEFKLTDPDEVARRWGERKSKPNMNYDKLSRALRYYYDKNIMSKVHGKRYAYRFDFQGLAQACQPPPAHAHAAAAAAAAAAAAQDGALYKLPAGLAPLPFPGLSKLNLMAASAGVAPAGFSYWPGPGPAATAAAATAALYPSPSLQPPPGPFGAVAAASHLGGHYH
# Procedure, shortened: (§1)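 The binding signal reported is, for every hexamer, its read frequency for a factor over its read frequency for the tag-only sample. Reads came from pools of yeast-expressed, GST-fused human transcription factors on glutathione beads, barcoded with DNA and mixed with that sample, which were incubated with 200 nmole of a random double-stranded 16-mer DNA library in Tris/NaCl/DTT/glycerol buffer at room temperature for 30 min. After washing, the pools were crosslinked with 0.1% formaldehyde, proximity-ligated with BsaI/T4 ligase for 1 h at 37 °C, PCR-amplified and sequenced on an Illumina NextSeq500.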
# [2] = target: ETV5 (Homo sapiens, UniProt P41161 1-510); details: protein: recombinant; tags: N-terminal GST; dsDNA, one strand shown
# Procedure, shortened: as §1
# [3] = target: HSF1 (Homo sapiens, UniProt Q00613 1-529); details: protein: recombinant; tags: N-terminal GST; chain copies: 3; dsDNA, one strand shown
# Procedure, shortened: as §1
# [4] = target: T2, SPIC (Homo sapiens, UniProt Q8N5J4 1-248); details: protein: recombinant; tags: N-terminal GST; dsDNA, one strand shown
# T2 sequence: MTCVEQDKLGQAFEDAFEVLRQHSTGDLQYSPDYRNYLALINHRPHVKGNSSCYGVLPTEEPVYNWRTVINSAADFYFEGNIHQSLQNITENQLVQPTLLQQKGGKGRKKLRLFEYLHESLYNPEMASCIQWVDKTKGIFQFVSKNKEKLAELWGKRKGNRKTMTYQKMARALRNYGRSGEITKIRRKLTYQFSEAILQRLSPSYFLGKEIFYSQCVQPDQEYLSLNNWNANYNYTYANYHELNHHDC
# Procedure, shortened: as §1
# [5] = target: ELF4 (Homo sapiens, UniProt Q99607 1-663); details: protein: recombinant; tags: N-terminal GST; dsDNA, one strand shown
# Procedure, shortened: as §1
# [6] = target: T3, ELK4 (Homo sapiens, UniProt P28324-2 1-405); details: protein: recombinant; tags: N-terminal GST; dsDNA, one strand shown
# T3 sequence: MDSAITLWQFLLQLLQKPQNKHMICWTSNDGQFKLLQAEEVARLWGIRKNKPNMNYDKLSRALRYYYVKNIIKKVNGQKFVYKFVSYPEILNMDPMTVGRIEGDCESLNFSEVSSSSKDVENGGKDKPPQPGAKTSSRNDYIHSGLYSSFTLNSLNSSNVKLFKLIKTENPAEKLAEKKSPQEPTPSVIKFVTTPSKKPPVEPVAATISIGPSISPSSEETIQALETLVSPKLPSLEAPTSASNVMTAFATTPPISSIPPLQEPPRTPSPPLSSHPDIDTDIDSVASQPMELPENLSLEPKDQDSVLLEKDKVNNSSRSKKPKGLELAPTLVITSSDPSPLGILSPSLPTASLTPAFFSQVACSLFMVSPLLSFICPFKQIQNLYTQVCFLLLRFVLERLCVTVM
# Procedure, shortened: as §1
# [7] = target: T4, ETV2 (Homo sapiens, UniProt O00321 1-342); details: protein: recombinant; tags: N-terminal GST; dsDNA, one strand shown
# T4 sequence: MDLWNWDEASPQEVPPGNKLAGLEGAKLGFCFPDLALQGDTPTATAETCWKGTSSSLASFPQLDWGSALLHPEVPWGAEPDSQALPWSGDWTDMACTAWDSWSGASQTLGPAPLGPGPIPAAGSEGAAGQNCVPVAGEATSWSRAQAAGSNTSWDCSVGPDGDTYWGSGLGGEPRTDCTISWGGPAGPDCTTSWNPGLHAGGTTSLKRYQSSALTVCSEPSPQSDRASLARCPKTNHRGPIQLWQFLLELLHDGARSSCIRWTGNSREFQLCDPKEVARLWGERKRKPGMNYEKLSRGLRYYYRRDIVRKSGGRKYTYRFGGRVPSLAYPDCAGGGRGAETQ
# Procedure, shortened: as §1
# [8] = target: T5, ELF3 (Homo sapiens, UniProt P78545 1-371); details: protein: recombinant; tags: N-terminal GST; dsDNA, one strand shown
# T5 sequence: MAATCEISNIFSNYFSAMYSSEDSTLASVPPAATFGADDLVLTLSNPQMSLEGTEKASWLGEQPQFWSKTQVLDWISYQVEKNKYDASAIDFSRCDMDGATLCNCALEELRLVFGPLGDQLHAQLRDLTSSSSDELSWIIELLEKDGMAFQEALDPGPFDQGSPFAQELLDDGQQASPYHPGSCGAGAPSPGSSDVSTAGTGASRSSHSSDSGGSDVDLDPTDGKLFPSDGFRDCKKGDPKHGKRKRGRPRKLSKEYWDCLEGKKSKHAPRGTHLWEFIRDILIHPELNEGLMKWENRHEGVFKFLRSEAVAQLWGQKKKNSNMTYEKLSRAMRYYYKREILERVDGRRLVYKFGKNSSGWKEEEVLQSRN
# Procedure, shortened: as §1
# [9] = target: CRX (Homo sapiens, UniProt O43186 1-299); details: protein: recombinant; tags: N-terminal GST; dsDNA, one strand shown
# Procedure, shortened: as §1
# [10] = target: ETV1 (Homo sapiens, UniProt P50549 1-477); details: protein: recombinant; tags: N-terminal GST; dsDNA, one strand shown
# Procedure, shortened: as §1
# [11] = target: T6, ERF (Homo sapiens, UniProt P50548 1-548); details: protein: recombinant; tags: N-terminal GST; dsDNA, one strand shown
# T6 sequence: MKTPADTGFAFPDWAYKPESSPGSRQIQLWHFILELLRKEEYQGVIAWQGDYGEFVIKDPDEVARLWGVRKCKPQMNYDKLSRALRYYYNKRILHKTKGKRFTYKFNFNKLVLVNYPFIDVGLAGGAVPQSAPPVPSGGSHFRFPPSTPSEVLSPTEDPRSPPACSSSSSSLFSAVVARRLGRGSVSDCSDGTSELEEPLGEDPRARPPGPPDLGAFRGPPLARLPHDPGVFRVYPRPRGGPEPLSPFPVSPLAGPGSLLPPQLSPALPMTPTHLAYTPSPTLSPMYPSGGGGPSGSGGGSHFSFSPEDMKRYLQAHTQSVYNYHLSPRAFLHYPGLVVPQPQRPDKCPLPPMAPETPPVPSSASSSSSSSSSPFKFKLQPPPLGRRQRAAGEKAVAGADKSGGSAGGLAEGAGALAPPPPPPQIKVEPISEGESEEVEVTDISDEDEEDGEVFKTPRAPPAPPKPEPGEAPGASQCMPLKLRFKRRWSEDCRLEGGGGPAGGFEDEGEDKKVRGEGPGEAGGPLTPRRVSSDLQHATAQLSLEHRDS
# Procedure, shortened: as §1
# [12] = target: T7, ETV3L (Homo sapiens, UniProt Q6ZN32 1-361); details: protein: recombinant; tags: N-terminal GST; dsDNA, one strand shown
# T7 sequence: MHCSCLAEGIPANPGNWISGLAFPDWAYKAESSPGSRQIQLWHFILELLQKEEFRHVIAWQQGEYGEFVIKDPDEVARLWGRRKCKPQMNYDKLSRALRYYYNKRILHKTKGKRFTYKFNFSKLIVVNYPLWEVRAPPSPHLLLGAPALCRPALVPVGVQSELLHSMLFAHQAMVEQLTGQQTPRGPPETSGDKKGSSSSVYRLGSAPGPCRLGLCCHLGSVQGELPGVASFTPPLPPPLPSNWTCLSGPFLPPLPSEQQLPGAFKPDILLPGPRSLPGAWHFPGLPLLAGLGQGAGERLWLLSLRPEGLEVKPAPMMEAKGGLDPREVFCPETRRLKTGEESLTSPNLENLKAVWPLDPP
# Procedure, shortened: as §1
# [13] = target: T8, ETS2 (Homo sapiens, UniProt P15036 1-469); details: protein: recombinant; tags: N-terminal GST; dsDNA, one strand shown
# T8 sequence: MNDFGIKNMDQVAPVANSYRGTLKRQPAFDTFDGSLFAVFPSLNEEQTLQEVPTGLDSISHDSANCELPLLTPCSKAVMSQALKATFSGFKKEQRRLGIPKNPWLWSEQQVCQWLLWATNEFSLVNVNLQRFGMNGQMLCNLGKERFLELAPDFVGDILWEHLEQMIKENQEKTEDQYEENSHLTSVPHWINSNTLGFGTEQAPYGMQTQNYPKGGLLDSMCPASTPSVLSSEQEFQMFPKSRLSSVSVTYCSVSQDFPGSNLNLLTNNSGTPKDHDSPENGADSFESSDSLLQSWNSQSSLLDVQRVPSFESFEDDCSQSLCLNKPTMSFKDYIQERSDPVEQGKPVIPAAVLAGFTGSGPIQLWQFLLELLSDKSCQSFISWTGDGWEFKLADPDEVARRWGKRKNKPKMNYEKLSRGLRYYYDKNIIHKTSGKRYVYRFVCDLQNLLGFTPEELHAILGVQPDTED
# Procedure, shortened: as §1
# [14] = target: T9, SPDEF (Homo sapiens, UniProt O95238 1-335); details: protein: recombinant; tags: N-terminal GST; dsDNA, one strand shown
# T9 sequence: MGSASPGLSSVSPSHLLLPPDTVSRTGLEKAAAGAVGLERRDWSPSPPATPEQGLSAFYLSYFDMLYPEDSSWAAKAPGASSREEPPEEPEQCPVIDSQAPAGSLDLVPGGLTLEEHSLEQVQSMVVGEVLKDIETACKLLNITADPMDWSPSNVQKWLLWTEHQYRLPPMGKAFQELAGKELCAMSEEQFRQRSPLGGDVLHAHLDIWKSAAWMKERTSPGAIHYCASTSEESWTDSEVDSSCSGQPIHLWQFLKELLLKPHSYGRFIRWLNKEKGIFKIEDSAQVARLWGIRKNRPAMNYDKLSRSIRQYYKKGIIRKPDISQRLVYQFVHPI
# Procedure, shortened: as §1
# [15] = target: T10, ETV7 (Homo sapiens, UniProt Q9Y603 1-341); details: protein: recombinant; tags: N-terminal GST; dsDNA, one strand shown
# T10 sequence: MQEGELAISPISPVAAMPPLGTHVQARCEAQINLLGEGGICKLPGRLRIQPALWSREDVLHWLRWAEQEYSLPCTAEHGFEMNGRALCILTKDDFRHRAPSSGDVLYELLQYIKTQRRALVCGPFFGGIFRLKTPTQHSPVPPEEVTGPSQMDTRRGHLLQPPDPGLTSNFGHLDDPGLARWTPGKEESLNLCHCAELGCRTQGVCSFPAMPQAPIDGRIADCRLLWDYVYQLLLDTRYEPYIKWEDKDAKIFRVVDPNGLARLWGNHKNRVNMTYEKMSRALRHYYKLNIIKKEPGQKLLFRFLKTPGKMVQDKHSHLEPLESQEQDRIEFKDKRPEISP
# Procedure, shortened: as §1
# [16] = target: T11, ELF5 (Homo sapiens, UniProt Q9UKW6-2 1-255); details: protein: recombinant; tags: N-terminal GST; dsDNA, one strand shown
# T11 sequence: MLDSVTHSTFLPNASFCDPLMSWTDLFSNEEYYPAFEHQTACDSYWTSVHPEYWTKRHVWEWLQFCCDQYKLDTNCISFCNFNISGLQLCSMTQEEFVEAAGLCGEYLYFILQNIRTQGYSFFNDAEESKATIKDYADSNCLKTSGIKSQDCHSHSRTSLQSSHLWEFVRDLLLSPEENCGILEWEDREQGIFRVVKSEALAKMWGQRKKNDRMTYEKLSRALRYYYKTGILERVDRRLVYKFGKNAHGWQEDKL
# Procedure, shortened: as §1
# [17] = target: T12, ETV3 (Homo sapiens, UniProt P41162-2 1-143); details: protein: recombinant; tags: N-terminal GST; dsDNA, one strand shown
# T12 sequence: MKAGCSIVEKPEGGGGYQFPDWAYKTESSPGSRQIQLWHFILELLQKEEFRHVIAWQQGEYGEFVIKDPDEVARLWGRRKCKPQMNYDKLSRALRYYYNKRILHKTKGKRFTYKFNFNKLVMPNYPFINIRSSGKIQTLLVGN
# Procedure, shortened: as §1
# [18] = target: ETV6 (Homo sapiens, UniProt P41212 1-452); details: protein: recombinant; tags: N-terminal GST; dsDNA, one strand shown
# Procedure, shortened: as §1
# CRX, sequence (O43186 whole entry): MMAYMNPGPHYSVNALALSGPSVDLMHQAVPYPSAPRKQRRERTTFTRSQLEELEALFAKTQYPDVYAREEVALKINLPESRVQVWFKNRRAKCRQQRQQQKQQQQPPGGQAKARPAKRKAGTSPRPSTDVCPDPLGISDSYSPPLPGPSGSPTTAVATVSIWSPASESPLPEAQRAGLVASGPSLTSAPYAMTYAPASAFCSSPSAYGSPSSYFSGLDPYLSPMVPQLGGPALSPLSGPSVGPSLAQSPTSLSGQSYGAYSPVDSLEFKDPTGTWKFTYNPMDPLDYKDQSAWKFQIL
# ETV6, sequence (P41212 whole entry): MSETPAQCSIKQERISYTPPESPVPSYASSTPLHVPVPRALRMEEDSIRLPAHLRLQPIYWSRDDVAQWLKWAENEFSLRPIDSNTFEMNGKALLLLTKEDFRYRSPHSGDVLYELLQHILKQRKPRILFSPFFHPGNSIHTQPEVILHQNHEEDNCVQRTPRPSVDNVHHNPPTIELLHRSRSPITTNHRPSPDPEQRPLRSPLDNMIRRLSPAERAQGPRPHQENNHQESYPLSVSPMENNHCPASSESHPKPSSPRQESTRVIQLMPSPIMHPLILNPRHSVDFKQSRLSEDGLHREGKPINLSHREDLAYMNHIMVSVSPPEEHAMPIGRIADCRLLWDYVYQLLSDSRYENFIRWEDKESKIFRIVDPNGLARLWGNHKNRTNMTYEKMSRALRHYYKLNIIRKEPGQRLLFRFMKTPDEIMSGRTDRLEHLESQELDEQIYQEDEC
# ETV5, sequence (P41161 whole entry): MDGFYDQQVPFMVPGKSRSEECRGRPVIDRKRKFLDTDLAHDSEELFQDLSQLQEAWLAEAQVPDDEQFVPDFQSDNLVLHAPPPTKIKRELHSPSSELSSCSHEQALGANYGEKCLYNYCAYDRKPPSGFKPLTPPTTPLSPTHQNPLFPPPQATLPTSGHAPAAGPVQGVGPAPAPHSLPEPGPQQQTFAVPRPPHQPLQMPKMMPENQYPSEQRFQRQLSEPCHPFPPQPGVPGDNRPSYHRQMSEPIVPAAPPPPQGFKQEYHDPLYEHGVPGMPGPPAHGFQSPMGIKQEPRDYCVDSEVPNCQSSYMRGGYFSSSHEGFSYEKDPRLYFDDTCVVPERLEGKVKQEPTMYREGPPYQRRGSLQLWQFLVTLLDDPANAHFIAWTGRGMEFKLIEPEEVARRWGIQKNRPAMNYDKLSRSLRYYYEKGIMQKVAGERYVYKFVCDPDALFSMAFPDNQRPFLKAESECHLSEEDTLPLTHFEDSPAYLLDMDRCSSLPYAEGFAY
# HSF1, sequence (Q00613 whole entry): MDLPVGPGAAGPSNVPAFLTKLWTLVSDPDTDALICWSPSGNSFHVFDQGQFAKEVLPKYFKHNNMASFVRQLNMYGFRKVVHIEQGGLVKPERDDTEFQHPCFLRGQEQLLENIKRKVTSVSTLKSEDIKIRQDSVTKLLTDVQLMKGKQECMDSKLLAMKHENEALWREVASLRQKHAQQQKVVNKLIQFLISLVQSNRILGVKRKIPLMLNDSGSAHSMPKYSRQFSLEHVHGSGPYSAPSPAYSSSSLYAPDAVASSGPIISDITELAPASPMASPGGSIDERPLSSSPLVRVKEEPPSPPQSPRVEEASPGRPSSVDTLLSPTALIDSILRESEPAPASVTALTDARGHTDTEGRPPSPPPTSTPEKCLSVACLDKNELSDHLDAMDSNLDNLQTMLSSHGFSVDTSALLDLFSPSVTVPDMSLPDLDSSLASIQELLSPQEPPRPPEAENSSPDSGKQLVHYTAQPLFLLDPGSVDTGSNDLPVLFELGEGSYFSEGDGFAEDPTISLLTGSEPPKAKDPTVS
# ELF4, sequence (Q99607 whole entry): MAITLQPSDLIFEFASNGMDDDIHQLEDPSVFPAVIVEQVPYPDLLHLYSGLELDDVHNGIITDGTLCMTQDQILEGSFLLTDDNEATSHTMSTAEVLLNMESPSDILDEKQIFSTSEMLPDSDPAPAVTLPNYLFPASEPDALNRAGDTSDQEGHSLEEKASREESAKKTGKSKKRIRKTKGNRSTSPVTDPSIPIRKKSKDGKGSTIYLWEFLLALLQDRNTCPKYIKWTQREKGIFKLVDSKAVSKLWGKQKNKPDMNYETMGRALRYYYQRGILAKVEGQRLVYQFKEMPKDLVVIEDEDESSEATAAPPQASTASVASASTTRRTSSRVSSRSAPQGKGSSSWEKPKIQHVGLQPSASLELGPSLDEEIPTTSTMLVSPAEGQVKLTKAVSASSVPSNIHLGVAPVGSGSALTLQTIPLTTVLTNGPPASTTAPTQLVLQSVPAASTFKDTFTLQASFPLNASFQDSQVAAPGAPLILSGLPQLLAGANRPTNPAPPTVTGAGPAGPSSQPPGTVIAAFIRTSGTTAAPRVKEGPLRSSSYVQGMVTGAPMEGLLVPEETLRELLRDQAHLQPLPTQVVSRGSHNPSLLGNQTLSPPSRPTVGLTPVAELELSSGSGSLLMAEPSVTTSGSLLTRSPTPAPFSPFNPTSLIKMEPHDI
# ETV1, sequence (P50549 whole entry): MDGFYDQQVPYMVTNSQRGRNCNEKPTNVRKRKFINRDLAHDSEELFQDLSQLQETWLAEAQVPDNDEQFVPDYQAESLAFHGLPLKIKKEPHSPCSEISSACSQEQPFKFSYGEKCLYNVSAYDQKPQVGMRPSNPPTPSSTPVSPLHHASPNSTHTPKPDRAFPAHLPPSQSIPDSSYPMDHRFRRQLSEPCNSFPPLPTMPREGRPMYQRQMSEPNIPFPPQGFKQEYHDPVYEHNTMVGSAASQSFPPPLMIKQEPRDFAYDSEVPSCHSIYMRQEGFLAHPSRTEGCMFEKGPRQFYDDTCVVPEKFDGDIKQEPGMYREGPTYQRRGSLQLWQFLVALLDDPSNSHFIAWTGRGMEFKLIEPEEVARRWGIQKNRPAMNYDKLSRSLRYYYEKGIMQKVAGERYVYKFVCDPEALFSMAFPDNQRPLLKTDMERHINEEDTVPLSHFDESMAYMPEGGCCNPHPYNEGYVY
sequence,measurement,setting,value
ATTTCC,binding signal,[1],"6.05 fold enrichment (6-mer frequency, TF over GST control)"
same,binding signal,[2],"4.48 fold enrichment (6-mer frequency, TF over GST control)"
same,binding signal,[3],"1.66 fold enrichment (6-mer frequency, TF over GST control)"
same,binding signal,[4],"4.21 fold enrichment (6-mer frequency, TF over GST control)"
same,binding signal,[5],"3.62 fold enrichment (6-mer frequency, TF over GST control)"
same,binding signal,[6],"3.35 fold enrichment (6-mer frequency, TF over GST control)"
same,binding signal,[7],"4 fold enrichment (6-mer frequency, TF over GST control)"
same,binding signal,[8],"3.48 fold enrichment (6-mer frequency, TF over GST control)"
same,binding signal,[9],"1.5 fold enrichment (6-mer frequency, TF over GST control)"
same,binding signal,[10],"4.04 fold enrichment (6-mer frequency, TF over GST control)"
same,binding signal,[11],"3.64 fold enrichment (6-mer frequency, TF over GST control)"
same,binding signal,[12],"3.98 fold enrichment (6-mer frequency, TF over GST control)"
same,binding signal,[13],"4.24 fold enrichment (6-mer frequency, TF over GST control)"
same,binding signal,[14],"3.68 fold enrichment (6-mer frequency, TF over GST control)"
same,binding signal,[15],"3.78 fold enrichment (6-mer frequency, TF over GST control)"
same,binding signal,[16],"6.17 fold enrichment (6-mer frequency, TF over GST control)"
same,binding signal,[17],"4.45 fold enrichment (6-mer frequency, TF over GST control)"
same,binding signal,[18],"4.99 fold enrichment (6-mer frequency, TF over GST control)"

# — publication PMC7862700, “An all-to-all approach to the identification of sequence-specific readers for epigenetic DNA modifications on cytosine”
